Results filed as inconclusive are left out. The source made the active and inactive calls.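 The calls were made as follows, unless noted: active = response below a set limit, under 55% cells CD8-positive and vesicle-bound, and CD8 cells' 90th-percentile brightness under 279; inactive = the rest.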
Legend:
[1] = rapamycin-like changes in RPL19A-GFP expression – cell-based, S. cerevisiae, multiplex flow cytometry, primary screen (AID 1862; in the data active = percent of DMSO control GFP below about 86%;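 also: lower values mimic rapamycin by blocking the RPL19A rise seen in DMSO cells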); settings: S. cerevisiae RPL19A-GFP strain, flow cytometry fluorescence, 3 h; at 10 µM; stronger effect = lower value
[2] = TOR pathway GLN3 branch reporter MEP2-GFP changes – S. cerevisiae, multiplex flow cytometry, primary screen (AID 1867;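 active = GFP response, as percent of the DMSO control, above the screen-wide mean plus 3 SD, about 139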;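 also: median GFP channel fluorescence of barcode-gated MEP2-GFP cells measured by flow cytometry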); settings: S. cerevisiae MEP2-GFP strain, 3 h, at 10 µM, stronger effect = higher value, 100% means same as DMSO wells
[3] = TOR pathway RTG branch CIT2 reporter changes – S. cerevisiae, GFP fusion, multiplex flow cytometry, primary screen (AID 1870;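 active = percent response above a set limit, the screen-wide mean plus 3 SD, cut at about 130% in these data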;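 also: barcoded CIT2-GFP strain pooled with four other GFP strains with rapamycin as positive control; median GFP fluorescence per well over plate mean of DMSO wells so 100% = DMSO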); settings: S. cerevisiae CIT2-GFP expression, 3 h, at 10 µM, stronger effect = higher value
[4] = TOR pathway LAP4-GFP level changes – S. cerevisiae, multiplex flow cytometry, primary screen (AID 1873;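 active = GFP signal, as percent of the solvent control, above the screen mean plus 3 SD, about 149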); settings: S. cerevisiae LAP4-GFP expression, 3 h, at 10 µM, stronger effect = higher value
[5] = yeast AGP1-GFP level changes, GLN3 branch – cell-based, multiplex flow cytometry, S. cerevisiae, primary screen (AID 1887;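 active = GFP signal above the screen-wide mean plus 3 SD, that is over about 124.5% of the solvent control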;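 also: AGP1-GFP fusion strain of S. cerevisiae within a five-strain barcoded multiplex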); settings: 3 h, at 10 µM, stronger effect = higher value
[6] = reduced mouse 2C T cell binding to pMHC/ICAM-1 vesicles – MLPCN validation set, flow cytometry, LFA-1/ICAM-1 modulator project, pilot screen (AID 2523); settings: 2C mouse CD8+ T cells, at 7 µM, stronger effect = lower value; double positive events: measured here: CD8+/vesicle+ event percentage;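 as to vesicle binding response: mean PE anti-B7-1 fluorescence of CD8+ cells relative to row control; 100% = QL9-loaded vesicles with DMSO vehicle in the same plate row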
[7] = biological target: Integrin beta-1 (Homo sapiens) + Integrin alpha-4 (Homo sapiens) (UniProt P13612+P05556); experiment: alpha4beta1 integrin LIBS antibody binding reduction – U937 cells, HUTS-21 mAb, flow cytometry, validation set, VLA-4 allosteric modulator project, pilot screen (AID 2674;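 active = inhibition above 50%, about 3 SD of the validation set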;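 also: antibody binding induced by the VLA-4 ligand LDV present at three times its Kd; 0% = LDV ligand with antibody and no compound and 100% = antibody without LDV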); settings: HUTS-21 LIBS mAb binding, at 6.7 µM, stronger effect = higher value, binding induced by LDV ligand
Sequence of Integrin beta-1 (Homo sapiens) + Integrin alpha-4 (Homo sapiens) (P05556 whole entry, looked up): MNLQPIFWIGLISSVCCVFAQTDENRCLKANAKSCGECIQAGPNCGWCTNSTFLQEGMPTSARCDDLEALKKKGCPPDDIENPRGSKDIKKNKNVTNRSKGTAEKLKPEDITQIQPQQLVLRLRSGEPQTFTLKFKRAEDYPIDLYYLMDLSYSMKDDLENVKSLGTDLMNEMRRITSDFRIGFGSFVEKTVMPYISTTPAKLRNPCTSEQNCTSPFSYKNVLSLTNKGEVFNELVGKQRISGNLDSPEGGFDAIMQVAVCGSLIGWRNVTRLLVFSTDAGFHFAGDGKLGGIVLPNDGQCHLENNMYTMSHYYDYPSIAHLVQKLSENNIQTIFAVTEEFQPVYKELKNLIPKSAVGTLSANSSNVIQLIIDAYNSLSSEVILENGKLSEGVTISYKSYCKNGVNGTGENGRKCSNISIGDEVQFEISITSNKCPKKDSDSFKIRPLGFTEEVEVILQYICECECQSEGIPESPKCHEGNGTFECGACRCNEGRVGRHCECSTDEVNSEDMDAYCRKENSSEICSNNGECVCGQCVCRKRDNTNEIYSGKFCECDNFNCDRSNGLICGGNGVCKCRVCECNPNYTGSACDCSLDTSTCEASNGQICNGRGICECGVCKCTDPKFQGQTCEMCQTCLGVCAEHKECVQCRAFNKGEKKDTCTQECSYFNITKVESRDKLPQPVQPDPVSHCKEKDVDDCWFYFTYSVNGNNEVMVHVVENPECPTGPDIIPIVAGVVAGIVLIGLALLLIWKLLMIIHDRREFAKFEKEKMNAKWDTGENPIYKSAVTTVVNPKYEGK
Sequence of Integrin beta-1 (Homo sapiens) + Integrin alpha-4 (Homo sapiens) (P13612 whole entry, looked up): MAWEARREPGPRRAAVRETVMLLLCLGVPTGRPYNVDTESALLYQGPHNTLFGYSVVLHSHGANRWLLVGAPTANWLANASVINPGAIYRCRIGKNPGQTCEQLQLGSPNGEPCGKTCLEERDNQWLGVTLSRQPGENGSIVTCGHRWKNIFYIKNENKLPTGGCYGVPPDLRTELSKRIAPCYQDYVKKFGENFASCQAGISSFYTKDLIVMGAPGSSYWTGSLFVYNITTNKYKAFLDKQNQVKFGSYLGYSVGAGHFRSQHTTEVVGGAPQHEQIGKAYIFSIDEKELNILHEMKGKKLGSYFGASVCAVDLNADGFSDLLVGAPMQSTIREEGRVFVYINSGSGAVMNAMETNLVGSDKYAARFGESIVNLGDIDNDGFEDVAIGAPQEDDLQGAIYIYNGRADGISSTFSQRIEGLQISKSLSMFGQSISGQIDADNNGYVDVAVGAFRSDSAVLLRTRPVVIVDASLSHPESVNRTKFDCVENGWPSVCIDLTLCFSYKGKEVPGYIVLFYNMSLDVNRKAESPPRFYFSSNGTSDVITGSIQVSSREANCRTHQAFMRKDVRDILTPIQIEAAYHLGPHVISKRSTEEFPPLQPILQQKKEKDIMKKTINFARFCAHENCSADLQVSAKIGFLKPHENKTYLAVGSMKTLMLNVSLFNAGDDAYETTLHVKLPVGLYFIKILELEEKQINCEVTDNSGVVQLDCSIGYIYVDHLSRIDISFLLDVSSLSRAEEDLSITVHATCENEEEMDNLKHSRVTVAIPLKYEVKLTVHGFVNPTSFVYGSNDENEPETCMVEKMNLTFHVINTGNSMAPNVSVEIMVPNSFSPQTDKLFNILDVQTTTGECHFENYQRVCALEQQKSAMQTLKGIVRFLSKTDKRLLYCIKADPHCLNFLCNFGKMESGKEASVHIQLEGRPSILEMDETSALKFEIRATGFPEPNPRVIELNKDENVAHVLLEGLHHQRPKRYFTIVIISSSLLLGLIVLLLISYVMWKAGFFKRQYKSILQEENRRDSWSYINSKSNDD

[8] = calorie-restriction mimetic ROS inhibitors, yeast – validation compound set, pilot screen (AID 2706;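 active = superoxide response below 65% of plate, a cut near 3 SD across the whole screen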;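 also: yeast exposed to compound for one week at 30 degrees C before staining; 100% = mean of all compound wells on the same plate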); settings: S. cerevisiae aging, superoxide DHE fluorescence; at 10 µM, stronger effect = lower value
[9] = biological target: Beta-adrenergic receptor kinase 1 (Homo sapiens) (UniProt P25098); experiment: GRK2 binders displacing RNA aptamer, biochemical, validation, human GRK2, bead flow cytometry (AID 488806;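 active = aptamer binding inhibition above 30%, about 3 SD of noise from non-fluorescent compounds; inactive = inhibition at or below 30%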); settings: bead-bound GRK2, FAM-aptamer displacement, at 10 µM, stronger effect = higher value
Sequence of Beta-adrenergic receptor kinase 1 (Homo sapiens) (P25098 whole entry, looked up): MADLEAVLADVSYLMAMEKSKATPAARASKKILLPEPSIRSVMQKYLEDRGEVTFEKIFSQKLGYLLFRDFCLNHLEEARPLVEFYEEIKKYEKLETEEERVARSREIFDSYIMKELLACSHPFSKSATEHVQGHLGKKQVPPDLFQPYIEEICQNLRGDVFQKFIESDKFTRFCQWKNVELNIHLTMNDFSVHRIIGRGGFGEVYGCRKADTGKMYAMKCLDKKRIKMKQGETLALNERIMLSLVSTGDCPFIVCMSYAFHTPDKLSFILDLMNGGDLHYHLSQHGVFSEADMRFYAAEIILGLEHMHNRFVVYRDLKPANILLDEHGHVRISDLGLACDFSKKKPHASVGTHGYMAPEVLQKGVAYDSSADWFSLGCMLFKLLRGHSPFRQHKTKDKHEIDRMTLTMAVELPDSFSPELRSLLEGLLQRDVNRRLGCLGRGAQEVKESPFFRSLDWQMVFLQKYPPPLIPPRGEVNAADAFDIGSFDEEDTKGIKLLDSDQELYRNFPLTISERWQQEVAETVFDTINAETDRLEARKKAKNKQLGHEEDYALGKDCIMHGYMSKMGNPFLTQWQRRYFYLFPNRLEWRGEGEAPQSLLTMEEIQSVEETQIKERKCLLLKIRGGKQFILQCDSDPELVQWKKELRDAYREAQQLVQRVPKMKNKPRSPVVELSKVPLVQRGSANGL

[10] = biological target: AP-2 complex subunit beta (Homo sapiens) (UniProt P63010); experiment: beta-arrestin/AP2 interaction blockers – biochemical, validation set, GST-AP2 beads, flow cytometry, pilot screen (AID 504541;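 active = inhibition above 54%, about 3 SD of non-fluorescent compounds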;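 also: AP2 carries R879A mutation and is captured from E. coli lysate; bead-bound FITC arrestin peptide fluorescence measuring arrestin peptide binding to AP2; 0% = DMSO wells and 100% = excess unlabeled arrestin peptide control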); settings: FITC arrestin peptide, at 10 µM, stronger effect = higher value, AP2 beta2 appendage fragment, R879A mutant
Sequence of AP-2 complex subunit beta (Homo sapiens) (P63010 whole entry, looked up, the tested form may be a part, one chain of several): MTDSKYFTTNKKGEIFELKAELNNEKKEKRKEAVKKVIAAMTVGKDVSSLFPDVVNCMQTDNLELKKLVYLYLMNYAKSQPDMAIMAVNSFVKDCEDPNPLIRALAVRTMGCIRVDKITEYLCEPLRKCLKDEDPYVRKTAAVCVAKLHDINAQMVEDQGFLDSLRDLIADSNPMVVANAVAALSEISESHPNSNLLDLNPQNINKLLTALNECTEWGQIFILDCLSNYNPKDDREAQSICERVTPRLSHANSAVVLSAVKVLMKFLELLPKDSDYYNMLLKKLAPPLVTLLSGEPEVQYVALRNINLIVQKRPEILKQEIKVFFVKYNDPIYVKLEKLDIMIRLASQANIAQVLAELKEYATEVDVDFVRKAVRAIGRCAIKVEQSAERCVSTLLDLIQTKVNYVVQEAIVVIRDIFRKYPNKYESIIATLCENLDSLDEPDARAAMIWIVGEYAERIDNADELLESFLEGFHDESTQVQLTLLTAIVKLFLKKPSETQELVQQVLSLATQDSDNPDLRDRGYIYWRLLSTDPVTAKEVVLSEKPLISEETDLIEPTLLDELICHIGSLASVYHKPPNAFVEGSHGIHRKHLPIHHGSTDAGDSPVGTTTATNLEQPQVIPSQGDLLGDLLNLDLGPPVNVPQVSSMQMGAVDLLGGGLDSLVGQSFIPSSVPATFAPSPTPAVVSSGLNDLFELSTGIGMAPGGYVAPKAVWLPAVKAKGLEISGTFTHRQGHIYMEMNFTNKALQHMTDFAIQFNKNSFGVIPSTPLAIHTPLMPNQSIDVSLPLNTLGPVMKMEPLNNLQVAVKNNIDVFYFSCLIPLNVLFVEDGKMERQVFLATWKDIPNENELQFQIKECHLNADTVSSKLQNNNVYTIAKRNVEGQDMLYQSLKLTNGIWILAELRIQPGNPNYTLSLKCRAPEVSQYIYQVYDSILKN

[11] = cytosolic pH regulators acting via V-ATPase – S. cerevisiae, pHLuorin, HTS validation (AID 504600; in the data active = response above about 15%;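 also: plate controls were DMSO for no effect and reference compound for full effect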); settings: V-ATPase proton transport, at 10 µM, stronger effect = higher value
[12] = tested on: anti-desmoglein-3 scFv antibody binding to human DSG3; experiment: blockers of pathogenic pemphigus antibody–desmoglein-3 binding – biochemical, validation compound set, bead-based, flow cytometry, pilot screen (AID 588368;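 active = binding below the plate cutoff, the plate median minus 3 SD, with a reading above zero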;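 also: signal is the median channel fluorescence of bead-bound GFP antibody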); settings: Protein G beads, DSG3-Fc, scFv-GFP binding, at 10 µM, stronger effect = lower value
[13] = Nile Red efflux blockade in pump-expressing yeast – validation compound set, multiplex, phenotypic, pilot screen (AID 588506;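 active = efflux inhibition above 0.42, the validation set average plus 4 SD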;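 also: Nile Red retained in cells so higher fluorescence means more efflux inhibition; 0 = negative control wells and 1 = enniatin B 25 µM full block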); settings: S. cerevisiae pump-expressing triplex, Nile Red efflux flow cytometry; at 10 µM; stronger effect = higher value; the pumps come from Candida albicans
[14] = biological target: ATP-binding cassette sub-family B member 6 (Homo sapiens) (UniProt Q9NP58); experiment: blockers of ABCB6-driven porphyrin uptake – K562-ABCB6 cells, flow cytometry, validation set, pilot screen (AID 588550;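 active = inhibition above the screen-wide mean plus 3 SD, about 51%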;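 also: 0% = DMSO wells and 100% = benzethonium chloride 70 µM positive control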); settings: K562-ABCB6 porphyrin accumulation, 1 h, at 10 µM, stronger effect = higher value
Sequence of ATP-binding cassette sub-family B member 6 (Homo sapiens) (Q9NP58 whole entry, looked up): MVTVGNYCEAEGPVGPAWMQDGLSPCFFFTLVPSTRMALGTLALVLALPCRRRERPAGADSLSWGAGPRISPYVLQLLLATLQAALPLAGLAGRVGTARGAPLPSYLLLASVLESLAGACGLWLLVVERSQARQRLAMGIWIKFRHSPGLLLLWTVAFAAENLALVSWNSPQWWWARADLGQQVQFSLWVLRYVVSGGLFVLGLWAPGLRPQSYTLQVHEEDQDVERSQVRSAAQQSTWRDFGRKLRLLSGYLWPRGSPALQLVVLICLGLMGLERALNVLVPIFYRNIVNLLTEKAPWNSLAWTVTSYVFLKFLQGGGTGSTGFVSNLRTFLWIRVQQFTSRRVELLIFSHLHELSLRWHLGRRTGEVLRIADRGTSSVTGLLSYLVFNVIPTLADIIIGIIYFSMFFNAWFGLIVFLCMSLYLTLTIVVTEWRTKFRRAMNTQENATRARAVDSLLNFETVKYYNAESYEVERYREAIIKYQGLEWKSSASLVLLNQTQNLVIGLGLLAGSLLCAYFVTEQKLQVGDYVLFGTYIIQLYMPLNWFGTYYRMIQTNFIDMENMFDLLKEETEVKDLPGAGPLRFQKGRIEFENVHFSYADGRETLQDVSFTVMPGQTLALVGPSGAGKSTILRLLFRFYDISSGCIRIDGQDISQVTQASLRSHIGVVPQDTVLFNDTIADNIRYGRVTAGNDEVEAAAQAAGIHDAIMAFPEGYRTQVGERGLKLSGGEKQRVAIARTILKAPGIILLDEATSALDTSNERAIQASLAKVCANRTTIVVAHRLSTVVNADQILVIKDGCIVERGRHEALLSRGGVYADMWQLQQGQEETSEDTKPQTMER

[15] = AML differentiation inducers, ER-HoxA9 marrow cells – cell-based, GFP/MAC1 double positive, flow cytometry, validation set, primary screen (AID 588685;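 active = differentiation response of at least 50%, scaled between solvent and reference control, from cells with both markers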;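 also: compound exposure lasts four days before antibody staining and flow analysis; 0% = DMSO wells and 100% = 5 µM fulvestrant positive control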); settings: stronger effect = higher value, normalized: vehicle 0, fulvestrant 100

Clc1ccc(OCCCN2CCCCC2)c(Br)c1
57.1%: double positive events [6]
inactive: percent of DMSO control GFP [1] 105% | GFP response vs DMSO [2] 95.9% | percent response of DMSO control [3] 112% | GFP response vs DMSO [4] 88.3% | GFP response, % of DMSO [5] 98.7% | vesicle binding response [6] 202% | inhibition [7] 4.42% | superoxide response (% of plate) [8] 88.5% | aptamer binding inhibition [9] -2% | inhibition [10] -6.22% | response [11] 0.07% | binding (% of control) [12] 103% | efflux inhibition (fraction of control) [13] -0.35 | inhibition [14] 7% | differentiation response [15] 0%

Cc1oc2cc(O)ccc2c(=O)c1Oc1ccccc1Br
54.8%: double positive events [6]
inactive: percent of DMSO control GFP [1] 96.9% | GFP response vs DMSO [2] 108% | percent response of DMSO control [3] 93% | GFP response vs DMSO [4] 102% | GFP response, % of DMSO [5] 98.1% | vesicle binding response [6] 172% | inhibition [7] -12.4% | superoxide response (% of plate) [8] 101% | aptamer binding inhibition [9] 6% | inhibition [10] 4.89% | response [11] 1.47% | binding (% of control) [12] 102% | efflux inhibition (fraction of control) [13] -0.31 | inhibition [14] 9% | differentiation response [15] -13.1%

CC[C@]1(O)C[C@@H]2CN(CCc3c([nH]c4ccccc34)[C@@](C(=O)OC)(c3cc4c(cc3OC)N(C)[C@H]3[C@@](O)(C(=O)OC)[C@H](OC(C)=O)[C@]5(CC)C=CCN6CC[C@]43[C@@H]65)C2)C1
inactive: percent of DMSO control GFP [1] 102% | GFP response vs DMSO [2] 101% | percent response of DMSO control [3] 101% | GFP response vs DMSO [4] 92.3% | GFP response, % of DMSO [5] 99% | vesicle binding response [6] 153% | inhibition [7] 23.1% | superoxide response (% of plate) [8] 86.7% | aptamer binding inhibition [9] -13% | inhibition [10] -7.9% | response [11] 1.26% | binding (% of control) [12] 111% | inhibition [14] 8% | differentiation response [15] 3.03%
55.4%: double positive events [6]
active: efflux inhibition (fraction of control) [13] 0.59

COC(=O)CN1CC(=O)N(c2ccccc2)C1=S
59.2%: double positive events [6]
inactive: percent of DMSO control GFP [1] 101% | GFP response vs DMSO [2] 106% | percent response of DMSO control [3] 97.9% | GFP response vs DMSO [4] 100% | GFP response, % of DMSO [5] 95.8% | vesicle binding response [6] 171% | inhibition [7] 6.29% | superoxide response (% of plate) [8] 97.2% | aptamer binding inhibition [9] 1% | inhibition [10] 9.42% | response [11] 4.12% | binding (% of control) [12] 106% | efflux inhibition (fraction of control) [13] 0.22 | inhibition [14] -19% | differentiation response [15] 6.26%

COc1ccc(-c2noc(CCc3ccccc3)n2)cc1
56.4%: double positive events [6]
inactive: percent of DMSO control GFP [1] 103% | GFP response vs DMSO [2] 109% | percent response of DMSO control [3] 90% | GFP response vs DMSO [4] 101% | GFP response, % of DMSO [5] 91.8% | vesicle binding response [6] 174% | inhibition [7] 4.42% | superoxide response (% of plate) [8] 99.8% | aptamer binding inhibition [9] 0% | inhibition [10] 4.14% | response [11] -3.58% | binding (% of control) [12] 111% | inhibition [14] 0% | differentiation response [15] -0.2%
active: efflux inhibition (fraction of control) [13] 0.48

CC(C)NNC(=O)c1ccncc1
55.2%: double positive events [6]
inactive: percent of DMSO control GFP [1] 100% | GFP response vs DMSO [2] 101% | percent response of DMSO control [3] 107% | GFP response vs DMSO [4] 114% | GFP response, % of DMSO [5] 111% | vesicle binding response [6] 178% | inhibition [7] -7.7% | superoxide response (% of plate) [8] 101% | aptamer binding inhibition [9] 2% | inhibition [10] -13.9% | response [11] -0.37% | binding (% of control) [12] 98.7% | efflux inhibition (fraction of control) [13] 0.22 | inhibition [14] 3% | differentiation response [15] -26%

Cc1ccc2[nH]c3c(c2c1)CN(C)CC3
inactive: percent of DMSO control GFP [1] 102% | GFP response vs DMSO [2] 107% | percent response of DMSO control [3] 97.9% | GFP response vs DMSO [4] 97.4% | GFP response, % of DMSO [5] 100% | vesicle binding response [6] 188% | inhibition [7] 9.09% | superoxide response (% of plate) [8] 99.8% | aptamer binding inhibition [9] 5% | inhibition [10] 15.9% | response [11] -3.83% | binding (% of control) [12] 105% | efflux inhibition (fraction of control) [13] -0.09 | inhibition [14] 12% | differentiation response [15] -8.27%
63.4%: double positive events [6]

Cc1ncc([N+](=O)[O-])n1CC(O)CCl (stereo not given)
inactive: percent of DMSO control GFP [1] 101% | GFP response vs DMSO [2] 103% | percent response of DMSO control [3] 102% | GFP response vs DMSO [4] 104% | GFP response, % of DMSO [5] 100% | vesicle binding response [6] 193% | inhibition [7] 7.22% | superoxide response (% of plate) [8] 101% | aptamer binding inhibition [9] 4% | inhibition [10] 24.7% | response [11] -1.86% | binding (% of control) [12] 105% | efflux inhibition (fraction of control) [13] -0.09 | inhibition [14] 8% | differentiation response [15] -0.2%
59.5%: double positive events [6]

COc1cccc2c1C(=O)O/C2=C/c1ccc2c(c1)OCO2
64.2%: double positive events [6]
inactive: percent of DMSO control GFP [1] 95.2% | GFP response vs DMSO [2] 103% | percent response of DMSO control [3] 93% | GFP response vs DMSO [4] 92.3% | GFP response, % of DMSO [5] 83.8% | vesicle binding response [6] 177% | inhibition [7] -3.04% | superoxide response (% of plate) [8] 106% | aptamer binding inhibition [9] 1% | inhibition [10] -5.67% | response [11] -7.76% | binding (% of control) [12] 99.8% | efflux inhibition (fraction of control) [13] -0.35 | inhibition [14] 8% | differentiation response [15] -24.4%

COCCCC/C(=N\OCCN)c1ccc(C(F)(F)F)cc1
active: differentiation response [15] 139%
60.3%: double positive events [6]
inactive: percent of DMSO control GFP [1] 108% | GFP response vs DMSO [2] 108% | percent response of DMSO control [3] 98.8% | GFP response vs DMSO [4] 93.3% | GFP response, % of DMSO [5] 105% | vesicle binding response [6] 182% | inhibition [7] 10% | superoxide response (% of plate) [8] 102% | aptamer binding inhibition [9] -7% | inhibition [10] -0.39% | response [11] 1.1% | binding (% of control) [12] 91.7% | efflux inhibition (fraction of control) [13] 0.18 | inhibition [14] 3%
